# Measurements: ChEMBL document CHEMBL4513216, “Probing the Open Global Health Chemical Diversity Library for Multistage-Active Starting Points for Next-Generation Antimalarials” (ACS Infect Dis, 2020)
# About 2,700 (4%) of roughly 68,000 compounds showed an effect of 50% or more. Many of the other results were omitted from the sample, so strong results are more common in it than they were.
# System: Plasmodium berghei
# Test: Screen against P. berghei liver stage (PbLuc), transformed with Luciferase, at 2uM
# Type: functional, HepG2
# Conditions: tested at 2 uM
row,SMILES,INHIBITION [%]
1,COc1cccc(-n2c(C)cc(C(=O)NCCCC(N)=O)c2C)c1,30.29
2,O=C(c1cc(C2CC2)[nH]n1)N1CCN(Cc2ccc(Cl)cc2)CC1,59.99
3,O=C(c1ccco1)N1CCOC2(COCCN(c3ncccn3)C2)C1 (stereo not given),36.06
4,CCOCC(O)CN1CCN(C(=O)CC(C)C)CC1 (stereo not given),-38.96
5,CCN(CC)C(=O)C1CCCN(CC(=O)Nc2c(C)nn(CC)c2C)C1 (stereo not given),23.58
6,CNC(=O)c1cc2c(nc1NCC1CC1)CCN(CC1CC1)CC2,11.18
7,Cn1ccnc1CN1CCN(CC(=O)NCc2ccccc2F)CC1,26.09
8,O=C(NCc1ccnc(OCC(F)(F)F)c1)NCC1CCOC1 (stereo not given),-3.72
9,O=C(Nc1cc[nH]n1)c1ccc(COCC(F)(F)F)cc1,-20.91
10,Cc1cc(-c2nc(-c3ccccn3)nn2C2CCN(C)CC2)nc(C)n1,14.19
11,CNc1nc(C)c(C(=O)N2CCC(C(O)Cc3ccccc3)CC2)s1 (stereo not given),40.88
12,COc1nn(C)c2c1CCCN(S(=O)(=O)c1cccc(F)c1)C2,52.47
13,CNC(=O)c1cccc(CNC(C)c2cc(C)ccc2OC(F)F)c1 (stereo not given),25.55
14,CCN(CC1CCOC1)C(=O)Nc1ccc(N2CCOCC2)nc1 (stereo not given),-25.45
15,CC1c2ncc(Cn3cncn3)n2CCN1C(=O)Cc1cccs1 (stereo not given),28.77
16,Cc1cc(C(=O)N2CCCC(Cn3cc(C4CC4)nn3)C2)nc(C)n1 (stereo not given),15.27
17,O=C(NCc1ccccc1)c1nc2c(o1)CN(C(=O)c1cccnc1)C2,36.75
18,COCCN1C[C@H]2CN(C(=O)NC(C)C)CCN2C1=O,58.6
19,CCCS(=O)(=O)N1CCC2(CC1)CN(CC1CCOC1)c1ccccc12 (stereo not given),27.67
20,O=C(Nc1ccc2c(ccn2CCN2CCOCC2)c1)c1ccccn1,13.72
21,O=C(NCc1cccnc1)[C@H]1C[C@@H]2CCN(c3ccncn3)C[C@H]2O1,23.53
22,CNC(=O)c1ccc(NC(=O)NC(C)c2cc(C)oc2C)c(C)c1 (stereo not given),41.05
23,CC(C)(C)C(O)CN1CCN(CCOCC(F)(F)F)CC1 (stereo not given),-17.11
24,Cc1n[nH]cc1CNC1CCN(c2ccccc2)CC1,7.83
25,COc1ccccc1CNC1(CCO)CCOCC1,13.12
26,CCc1nnc(Nc2cccc(C3CCCN(CC(C)(C)C)C3)n2)s1 (stereo not given),53.05
27,Cn1cnc2c1CCN(c1ccnc(-c3ccccc3)n1)C2,56.33
28,C=c1ccoc1=C1NN=C(CNCCn2cccn2)O1,58.49
29,Cc1cc(CN(C)C(=O)NC(C)Cc2ccco2)no1 (stereo not given),45.62
30,Cc1nccc(NCc2cncc3c2CCN(CC2CC2)C3)n1,25.86
